This is a sample that favours compounds with a hit; in the whole collection about 6.5% have one here.
VACV Venus inh = vaccinia inhibition (Venus reporter); Vaccinia virus Venus reporter expression, fluorescence; Potency, µM (titrated, usually from 36.5 µM), for the others: at the highest dose activity change, negative = inhibition, hits mostly inhibitors; hit rate 0.46% among 330,000; AID 720580; calls by dose curve; tested in A549 cells; note: potency is the fitted concentration of half-maximal effect; nearly all actives have a fitted effect of over 30% in size
Marburg entry inh = inhibitors of Marburg virus binding or cell entry; Marburg virus pseudotyped entry inhibition, cell reporter; Potency, µM (top dose mostly 37.8 µM), for inactives: at the top dose activity change, negative = inhibition, most hits filed as inhibitors; hit rate 1.8% among 300,000; AID 540276; calls by dose curve; tested in HEK293 cells; note: potency is the fitted concentration of half-maximal effect
LASV entry inh = inhibitors of Lassa virus binding or cell entry; hit rate 1.2% among 300,000; AID 540256; Potency, µM (top dose mostly 37.9 µM), without a hit: at the top dose activity change, negative = inhibition, hits mostly inhibitors; Lassa virus pseudotype entry inhibition, cell reporter; calls by dose curve; tested in HEK293 cells; note: potency is the fitted concentration of half-maximal effect; nearly all actives have a fitted effect of over 50% in size
VACV mCherry inh = vaccinia inhibition (mCherry reporter); Vaccinia virus mCherry reporter infection, fluorescence; Potency, µM (highest dose often 36.5 µM), for inactives: at the top dose activity change, negative = inhibition, usual class: inhibitors; hit rate 0.63% among 310,000; AID 720579; calls by dose curve; tested in A549 cells; note: potency is the fitted concentration of half-maximal effect; nearly all actives have a fitted effect of over 35% in size
HCMV antiviral = inhibitors of human cytomegalovirus. HFF cells, HCMV-luciferase reporter, 72 h; hits give low values. activity change, negative = inhibition, % at 57.5 µM. hit rate 4.5% among 410,000. AID 1259415; in the data active = activity change below about -60%; inconclusive = no clear call, values can overlap the other calls; inactive = above about -39%
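Compounds were evaluated in HFFs infected with an HCMV luciferase reporter virus (MOI 1 PFU/cell). Luciferase in lysates collected 72 h post infection served as the replication measure.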
FMDV inh = foot and mouth disease virus antiviral activity; FMDV antiviral cell-based qHTS; Potency, µM (top dose mostly 57.9 µM), for inactives: at the top dose activity change, negative = inhibition, hits mostly inhibitors; hit rate 1.2% among 410,000; calls by dose curve; tested in HEK293T cells; note: read-out not given here; potency is the fitted concentration of half-maximal effect; nearly all actives have a fitted effect of over 45% in size
The depositor's hits bear a star; ! = not active in a repeat; [ ] = remark or other dose. % is set by controls: 0 for no effect and ±100 for the full control effect.

CN1CCC(C)(C(=O)Nc2cccc3c2CCCC3)C1 (stereo not given) was read as VACV Venus inh 1%, VACV mCherry inh -7%, HCMV antiviral -12 and FMDV inh -23%.
`Cc1cc(SCC(=O)c2cccc([N+](=O)[O-])c2)nc(=O)[nH]1` gave FMDV inh 58%.
For Cc1cccc(N(C)C(=S)Oc2ccc3ccccc3c2)c1 the results were VACV Venus inh -17%, Marburg entry inh -8%, LASV entry inh -2%, VACV mCherry inh -20%, HCMV antiviral -61* and FMDV inh -23%.
Screening CN1C(=O)CCC1c1cccnc1 (stereo not given) returned VACV Venus inh -12%, Marburg entry inh inconclusive, VACV mCherry inh -16% and FMDV inh -2%.
For O=C(CSc1nnc(-c2ccncc2)n1Cc1ccco1)Nc1ccccc1Cl the results were VACV Venus inh -14%, Marburg entry inh 5%, LASV entry inh 2%, VACV mCherry inh inactive, HCMV antiviral 2 and FMDV inh -8%.
Screening Cc1ccc(C)c(NC(=O)CSc2c3c(nc4ccc(Cl)cc24)CCCC3)c1 returned VACV Venus inh -21%, Marburg entry inh -3%[46.1 µM], LASV entry inh -1%[46.1 µM], VACV mCherry inh -24%, HCMV antiviral -74* and FMDV inh -16%.
`CC(=O)N1CCN(CC(=O)Nc2ccccc2Sc2ccccc2)CC1` gave VACV Venus inh -19%, Marburg entry inh inconclusive, LASV entry inh 10µM*, VACV mCherry inh -18%, HCMV antiviral -26 and FMDV inh 0%.
For O=C(CSc1nnc(-c2ccccn2)o1)Nc1ccccc1 the results were VACV Venus inh -12%, Marburg entry inh inconclusive, LASV entry inh -13%, VACV mCherry inh -17%, HCMV antiviral 43 and FMDV inh 3%.
O=C(C[C@H]1C[C@H](C(=O)N2CCCCC2)[C@@]2(CCc3ccccc3)c3[nH]c4cc(-c5ccco5)ccc4c3CCN2C1=O)NCCN1CCOCC1 was read as VACV Venus inh 10µM*, VACV mCherry inh inconclusive, HCMV antiviral -101* and FMDV inh 0%.
O=C1N=C(N2CCOCC2)S/C1=C\c1ccccc1OS(=O)(=O)c1ccccc1 was read as HCMV antiviral inconclusive and FMDV inh -1%.
Screening O=S1(=O)CCC(NC(=S)SCCOc2ccccc2)C1 (stereo not given) returned HCMV antiviral -69* and FMDV inh 14µM*.
Screening COc1cc(OC)c2nc(-c3cc4c(c(OC)c3)OCCN(C(=O)CC3NC(=O)c5ccccc53)C4)cc(C)c2c1 (stereo not given) returned VACV Venus inh -10%, VACV mCherry inh -10% and FMDV inh -15%.
`COc1ccccc1-c1ccnc(-n2ncc(C(=O)N3CCN(C4CCCC4)CC3)c2-c2ccco2)n1` gave VACV Venus inh -7%, VACV mCherry inh -19% and FMDV inh 0%.
For Nc1nc(N)nc(-c2ccc(Cl)c(Cl)c2)n1 the results were VACV Venus inh inconclusive, VACV mCherry inh inconclusive, HCMV antiviral -5 and FMDV inh 25%.
`O=C(CC(=O)Nc1ccccc1[N+](=O)[O-])Nc1ccccc1[N+](=O)[O-]` gave VACV Venus inh -19%, Marburg entry inh inconclusive, LASV entry inh -37%[46.1 µM], VACV mCherry inh -16%, HCMV antiviral -65* and FMDV inh -14%.
Cc1ccc(N=C2NC(=O)/C(=C/c3cccnc3)S2)c(C)c1 was read as VACV Venus inh -22%, Marburg entry inh -12%, LASV entry inh inconclusive, VACV mCherry inh -3%, HCMV antiviral -80* and FMDV inh inconclusive.
For CCOC(=O)C1CCN(C(=O)Cn2ncc3c([nH]c4ccccc43)c2=O)CC1 the results were VACV Venus inh -4%, Marburg entry inh 22%[46.1 µM], LASV entry inh 9%[46.1 µM], VACV mCherry inh -14%, HCMV antiviral -68*! and FMDV inh -29%.
Screening Cc1nonc1CC(=O)N1CCc2c([nH]c3ccccc23)C1c1ccccc1F (stereo not given) returned VACV Venus inh -17%, Marburg entry inh inconclusive, LASV entry inh -13%, VACV mCherry inh -16%, HCMV antiviral 38 and FMDV inh 12%.
